Out of some 16,000 compounds screened, about 5,100 (32%) were called active. Inconclusive results (about 25%) are left out. Some of the results follow. Values without a mark were called inactive. Calls follow the shape of the dose curve; as a rule, active = well fitted curve in the direction sought with a large enough effect; inconclusive = small, poorly fitted or top-dose-only effect, or effect the other way; inactive = no such curve, though single readings can be large or run the other way.
The compounds below were run against Cytochrome P450 3A4 (Homo sapiens) (UniProt P08684) (assay: Cytochrome panel assay with activity outcomes). Settings: recombinant CYP, pro-luciferin dealkylation, luminescence, p450-cyp3a4; series mostly up to 57.1 µM.
% is scaled to controls: 0 for no effect and ±100 for the full control effect.

Cytochrome P450 3A4 (Homo sapiens), sequence (P08684 whole entry, looked up): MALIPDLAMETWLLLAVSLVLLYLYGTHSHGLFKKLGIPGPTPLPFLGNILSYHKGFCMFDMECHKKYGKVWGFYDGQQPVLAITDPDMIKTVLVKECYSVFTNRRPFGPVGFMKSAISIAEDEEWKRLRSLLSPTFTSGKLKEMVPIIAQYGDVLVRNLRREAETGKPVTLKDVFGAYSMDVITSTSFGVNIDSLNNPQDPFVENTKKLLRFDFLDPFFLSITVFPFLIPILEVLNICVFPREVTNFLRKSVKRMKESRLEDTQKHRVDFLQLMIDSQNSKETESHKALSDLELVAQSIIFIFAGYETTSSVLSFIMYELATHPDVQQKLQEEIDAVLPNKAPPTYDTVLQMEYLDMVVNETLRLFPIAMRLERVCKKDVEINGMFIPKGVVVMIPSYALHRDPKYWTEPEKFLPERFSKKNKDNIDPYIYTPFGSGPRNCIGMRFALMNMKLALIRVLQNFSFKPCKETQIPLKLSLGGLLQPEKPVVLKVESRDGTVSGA

Row | SMILES | AC50 | activity, negative = inhibition
1 | COc1ccc([N+](=O)[O-])cc1NCc1ccccc1C | 12.6 µM (active) | 
2 | O=C(O)CN(CCN(CC(=O)O)CC(=O)O)CCN(CC(=O)O)CC(=O)O | inactive | 
3 | Cc1ccc(C(=O)CSc2nc(C)cc(=O)[nH]2)cc1 | inactive | 
4 | C/C(=N\NC(=O)c1ccccc1C)c1ccc(NC(=O)c2cccs2)cc1 |  | -4.96% [at 2.29 µM]
5 | CCC/C=C(\CCC)C(NC(=O)c1ccccc1)c1ccccc1 (stereo not given) | 10 µM (active) | 
6 | CCCNC(=O)OC[C@@H]1O[C@H](CCO/N=C\C[C@H]2C=C[C@H](OC(C)=O)[C@@H](COC(C)=O)O2)C=C[C@@H]1Oc1ccc(OC)cc1 | 3.98 µM (active) | 
7 | Cc1ccc(C(=O)c2cn[nH]c2-c2cc(Cl)ccc2O)cc1 | 3.98 µM (active) | 
8 | Cc1ccc(SCCNC(=S)Nc2ccc(C)c(C)c2)cc1 | 6.31 µM (active) | 
9 | CCC(C)(C)n1nnnc1C(c1cc2cc3c(cc2[nH]c1=O)OCO3)N1CCCCC1 (stereo not given) | 1.58 µM (active) | 
10 | O=C(NCc1ccccc1Cl)c1cnccn1 | 1 µM (active) | 
11 | COC(=O)[C@H]1C[C@@H]1[C@H](NC(=O)c1cc(C)nn1C)c1ccccc1 | 6.31 µM (active) | 
12 | Cc1ccccc1NC1=NC(=S)N(c2ccccc2)C12CCOC(C)(C)C2 (stereo not given) | 10 µM (active) | 
13 | CC[C@H]1CN(C)[C@H]2Cc3c([nH]c4ccccc34)C(=O)C[C@H]1[C@H]2C(=O)OC |  | -21.4% [at 11.4 µM]
14 | C=CCSc1nnc(NC(=O)COc2ccc3ccccc3c2)s1 | inactive | 
15 | COCc1nnc(NC(=O)CCN2C(=O)c3ccccc3C2=O)s1 | inactive | 
16 | COc1ccc2[nH]c3c(c2c1)CN(C)CC3 | inactive | 
17 | CCC/C=C(\CCC)C(NC(=O)c1ccc(C(=O)OC)cc1)c1ccc(C(=O)OC)cc1 (stereo not given) | 15.8 µM (active) | 
18 | CCOc1cc(C#N)c(NC(=O)c2cccnc2)cc1OCC | 12.6 µM (active) | 
19 | Cc1onc(-c2c(F)cccc2Cl)c1C(=O)N[C@H]1C(=O)N2[C@H]1SC(C)(C)[C@H]2C(=O)O |  | -12.4% [at 25.6 µM]
20 | CCn1nc(C)c(NC(=O)/C=C/c2cnn(C)c2C)c1C | inactive | 

Row | SMILES | AC50 | activity, negative = inhibition
21 | COc1ccc(-n2c(C)n[nH]c2=O)cc1 | inactive | 
22 | Fc1cccc(CSc2ncnc3c2ncn3[C@H]2CCCS2)c1 |  | -11.8% [at 11.4 µM]
23 | O=C(N/N=C/c1ccc(O)cc1)c1ccc(COc2cc(Cl)ccc2Cl)o1 |  | -27.3% [at 2.29 µM]
24 | O=C1C2C3C=CC(C3)C2C(=O)N1/N=C/c1cn(Cc2ccc(F)cc2)c2ccccc12 (stereo not given) | 2.82 µM (active) | 
25 | Cc1cc(C)n(-c2nc3c(c(=O)[nH]c(=O)n3C)n2CC(C)C)n1 | inactive | 
26 | CC(=O)NN1C(=O)c2ccc(Oc3ccc([N+](=O)[O-])cc3)cc2C1=O | inactive | 
27 | CCN1C(=O)C(CC(=O)Nc2ccc(OC)cc2)N(Cc2cccs2)C1=S (stereo not given) | 3.98 µM (active) | 
28 | O=C(O)c1cc(=O)c2c(OCC(O)COc3cccc4oc(C(=O)O)cc(=O)c34)cccc2o1 | inactive | 
29 | Cc1ccc(/C(O)=C2/C(=O)C(=O)N(CCCn3ccnc3)C2c2ccccn2)cc1 (stereo not given) | inactive | 
30 | Cc1ccc(S(=O)(=O)Nc2cc(=O)[nH]c3c2CCC3)cc1 | 3.16 µM (active) | 
31 | COc1ccccc1-c1ccc2ncnc(N3CCOCC3)c2c1 | 6.31 µM (active) | 
32 | O=C(CSc1nccn1-c1ccccc1)c1ccc(Cl)cc1 | 10 µM (active) | 
33 | CCOC(=O)CN1N=C(/C=C/c2ccc(C)cc2)CCC1=O | inactive | 
34 | CN(C)CCCn1c2c3ccccc3ccc2c2oc(=O)c3ccccc3c21 |  | 3.83% [at 11.4 µM]
35 | CSc1nc(N)c2ncn([C@H]3O[C@H](COP(=O)(O)OP(=O)(O)O)[C@@H](O)[C@@H]3O)c2n1 | inactive | 
36 | O=C(c1csnn1)N1CCC2(CCN(Cc3nccs3)CC2)CC1 | inactive | 
37 | O=C(Nc1ccc(Cl)cc1C(F)(F)F)c1ccc(Cl)cc1 | inactive | 
38 | CC(=O)Nc1ccc2nc(C3CCCCC3)[nH]c2c1 | inactive | 
39 | CN1C(=O)C[C@H](c2ccccc2)C1=O | inactive | 
40 | N[C@@H](C(=O)O)c1ccc(C(=O)O)c(C(=O)O)c1 | inactive | 

Row | SMILES | AC50 | activity, negative = inhibition
41 | CC(C)NNC(=O)c1ccncc1 | inactive | 
42 | CCOc1ccc(CCNC(=O)CCCN2C(=O)c3ccccc3C2=O)cc1OCC | 7.08 µM (active) | 
43 | COc1ccc(-c2nc3cnc(N4CCNCC4)nc3n(C3CC3)c2=O)cc1 | 10 µM (active) | 
44 | COc1ccc(C(=O)n2c(SC)nc3cc4c(cc32)OCCO4)cc1 |  | -12% [at 2.29 µM]
45 | COc1ccccc1CNc1ncncc1-c1cccnc1 | 0.794 µM (active) | 
46 | N#C/C(=C\c1ccc(N2CCCC2)c([N+](=O)[O-])c1)c1nc2ccccc2[nH]1 | 1.58 µM (active) | 
47 | Cc1nc2cnc(N3CCNCC3)nc2n(Cc2ccc(F)cc2)c1=O | 15.8 µM (active) | 
48 | N[C@@]1(C(=O)O)CN[C@H](C(=O)O)C1 | inactive | 
49 | Nc1nc(SCC(=O)O)[nH]c(=O)c1N |  | -4.46% [at 11.4 µM]
50 | COc1ccc(C(C(=O)NC2CCCCC2)N(C(=O)Cc2c[nH]c3ccccc23)c2ccc(NC(C)=O)cc2)cc1OC (stereo not given) | 3.16 µM (active) | 
51 | COCCNc1cc(-c2c(C)noc2C)ncn1 | inactive | 
52 | Cc1cc(/C=N/n2cnnc2)c(C)n1-c1ccc(OCc2ccccc2F)cc1 | 0.224 µM (active) | 
53 | CN1CCN(c2ncc3nc(-c4ccccc4)c(=O)n(Cc4ccc(F)cc4)c3n2)CC1 | inactive | 
54 | CCCNc1c(F)c(F)c2c(C)c3ccccc3nc2c1F | 6.31 µM (active) | 
55 | Cc1ccc(-c2csc(C(C#N)=C3CCCC3)n2)cc1 | 20 µM (active) | 
56 | COc1cc(C(=O)Nc2ccc(-c3nnc(-c4ccco4)o3)cc2)cc(OC)c1OC | 7.08 µM (active) | 
57 | Cc1noc(C)c1-c1cncnc1Nc1ccccc1 | 3.16 µM (active) | 
58 | Cc1cccc(C)c1-n1c(SCC(=O)NCc2ccco2)nc2ccccc2c1=O | 3.98 µM (active) | 
59 | CC(C)[C@H](NC(=O)OC(C)(C)C)[C@@H](O)CC(=O)OC(C)(C)C |  | -23.3% [at 11.4 µM]
60 | O=C(C1CCN(S(=O)(=O)c2cccc3nsnc23)CC1)N1CCN(c2ccccc2F)CC1 | inactive | 
